# Target: Torsin-1A-interacting protein 1 (Homo sapiens) (UniProt Q5JTV8)
# Assay: compound microarray binding of lysate hLAP1 – cell lysate, small-molecule microarray, COS7 lysate, 635/667 nm fluorescence, primary screen (AID 1116)
# Conditions: 635 nm fluorescence, higher = more signal
# Torsin-1A-interacting protein 1 (Homo sapiens), sequence (Q5JTV8 whole entry, looked up): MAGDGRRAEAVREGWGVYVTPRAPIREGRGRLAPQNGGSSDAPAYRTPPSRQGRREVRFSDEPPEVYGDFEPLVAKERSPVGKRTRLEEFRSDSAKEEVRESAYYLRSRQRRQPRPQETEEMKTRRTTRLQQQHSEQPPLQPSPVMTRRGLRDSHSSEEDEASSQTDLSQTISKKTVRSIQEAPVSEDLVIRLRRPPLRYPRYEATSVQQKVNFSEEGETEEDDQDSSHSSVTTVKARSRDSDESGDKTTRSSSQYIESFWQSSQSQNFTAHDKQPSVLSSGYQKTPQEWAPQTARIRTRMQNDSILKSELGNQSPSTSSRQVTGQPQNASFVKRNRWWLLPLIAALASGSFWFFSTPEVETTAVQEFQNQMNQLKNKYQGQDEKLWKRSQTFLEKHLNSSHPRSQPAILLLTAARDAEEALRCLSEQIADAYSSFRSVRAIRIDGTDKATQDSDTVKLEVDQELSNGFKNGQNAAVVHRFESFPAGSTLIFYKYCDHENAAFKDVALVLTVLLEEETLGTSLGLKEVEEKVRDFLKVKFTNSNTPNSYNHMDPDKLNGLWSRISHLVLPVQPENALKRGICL
row,Compound,composite z-score
1,CC(C)[Si]1(C(C)C)OCc2cc(C3CC3)nc(-c3ccc(Oc4ccccc4)cc3)c21,-0.414
2,O=C1NC(=O)C2C1C=CC(C(O)c1ccco1)N2Nc1ccc(Cl)cc1Cl (stereo unspecified),0.478
3,Cc1ccc(N2C(=O)c3ccccc3[C@@H](C(=O)NCCCN(C)C)[C@@H]2c2ccc(CO)cc2)nc1,1.29
4,CCCCCCc1nc(Cc2cc(OC)c(OC)c(OC)c2)cc2c1[Si](C(C)C)(C(C)C)OC2,-0.136
5,CCOC(=O)C1=C[C@@H](C(C)(C)C)N(S(=O)(=O)c2ccc(C)cc2)[C@H]1c1cccc2ccccc12,-0.281
6,COc1cc2c(cc1O)C(c1cccs1)N(Cc1cc3c(cc1Br)OCO3)CC2 (stereo unspecified),1.14
7,C=CCNC(=O)[C@@H]1[C@H]2C(=O)O[C@H](c3ccccc3)[C@H](c3ccccc3)N2[C@H](c2ccccc2OCCO)[C@@]12C(=O)Nc1ccc(C#CCC(C(=O)OC)C(=O)OC)cc12,0.458
8,C=CCN1C(=O)[C@]2(CCS(=O)(=O)c3ccccc3)N=C(c3ccc(OCCCO)cc3)O[C@@H]2c2ccccc21,1.68
9,CC(c1ccccc1)C(O)C1C=CC2C(=O)N(C)C(=O)C2N1Nc1ccccc1 (stereo unspecified),0.694
10,N#Cc1ccc(NN2C(C(O)c3ccc(Br)cc3)C=CC3C(=O)N(c4ccccc4)C(=O)C32)cc1 (stereo unspecified),1.14
11,COc1ccc([Si](C)(C)[C@@H]2[C@@H](CCO)O[C@]3(C(=O)N(Cc4cccc(NC(=O)[C@H](C)O)c4)c4ccccc43)[C@H]2C)cc1,0.999
12,CCCCC(CC)C(O)C1C=CC2C(=O)N(C)C(=O)C2N1Nc1ccccc1 (stereo unspecified),0.466
13,COCCOC(=O)N1C(=O)[C@@]2(c3cc(C#CCCO)ccc31)[C@H](c1ccc(OCCO)cc1)N1[C@H](c3ccccc3)[C@H](c3ccccc3)OC(=O)[C@H]1[C@@H]2C(=O)Nc1nc2ccccc2s1,1.08
14,[N-]=[N+]=NCc1ccccc1[C@@H]1OC(c2ccc(OCCCO)cc2)=N[C@]1(CCS(=O)(=O)c1ccccc1)C(=O)O,0.953
15,O=C1C[C@]2(c3ccc([N+](=O)[O-])cc3)C(=O)N(C3CC3)c3cc(CO)ccc3[C@H]2N1CC12CC3CC(CC(C3)C1)C2,-0.604
16,CCCC[C@@H]1C[C@H]1[C@@H](NC(=O)c1cccs1)c1ccccc1C(F)(F)F,0.582
17,O=C(Cc1ccccc1)[C@H]1C2C=CCCC(c3ccccc3)=C2CN1Cc1ccccc1 (stereo partly specified),0.163
18,COC(=O)[C@]1(CCS(=O)(=O)c2ccccc2)N=C(c2ccc(OCCCO)cc2)O[C@@H]1c1ccccc1N=[N+]=[N-],0.815

row,Compound,composite z-score
1,COCCOC(=O)N1C(=O)[C@@]2(c3cc(C#CC4=CCCCC4)ccc31)[C@H](c1ccccc1OCCO)N1[C@H](c3ccccc3)[C@H](c3ccccc3)OC(=O)[C@H]1[C@@H]2C(=O)N1CCN(c2ncccn2)CC1,0.0174
2,CN(C)C(=O)[C@@]1(Cc2ccccc2)N=C(c2ccc(OCCCO)cc2)O[C@H]1c1ccccc1,1.44
3,COc1ccc(C#Cc2ccc3c(c2)[C@]2(C(=O)N3)[C@H](C(=O)O)[C@H]3C(=O)O[C@H](c4ccccc4)[C@H](c4ccccc4)N3[C@@H]2c2ccc(O)cc2)cc1,0.286
4,CCCCC[C@H]1OC[C@@]23C=C(Br)[C@@H](CC12)[C@@]1(CO1)C3=O (stereo partly specified),-0.574
5,CC1CC/C=C\[C@H]2OC34C=CCN(c5ccc(Cl)cc5)C(=O)[C@H]3N(C(C)CO)C(=O)[C@]4(C)C2C(=O)O1 (stereo partly specified),0.0045
6,COc1cc2c(cc1O)C(C1CC1)N(Cc1cccc(OC(F)(F)F)c1)CC2 (stereo unspecified),0.108
7,COc1cc(C(O)C2C=CC3C(=O)N(C)C(=O)C3N2Nc2ccccc2)cc(OC)c1OC (stereo unspecified),1.3
8,[N-]=[N+]=NCc1ccccc1[C@H]1OC(c2ccc(OCCCO)cc2)=N[C@@]1(Cc1ccccc1N=[N+]=[N-])C(=O)NCC(O)CO (stereo partly specified),1.48
9,COC(=O)[C@@]1(Cc2ccc(OC)cc2)[C@H]2c3cc(C(=O)N(C)C)n(Cc4ccc(OC(F)(F)F)cc4)c3C[C@H]2CN1C(=O)c1ccccc1,1.58
10,C=C(/C(=C/C[C@H](OC(C)=O)c1ccc(CO)o1)c1cnc2ccccc2c1)C(C)C,1.07
11,Cc1ccc(S[C@]2(C(=O)NCc3ccccc3)CC(=O)N(C3CCCCC3)[C@@H]2c2ccc(CO)cc2I)cc1,0.759
12,COc1ccc([Si](C)(C)[C@@H]2[C@@H](CC(=O)N3Cc4ccccc4C[C@H]3CO)O[C@]3(C(=O)N(Cc4ccc(N5C(=O)c6cccc7cccc5c67)cc4)c4ccccc43)[C@H]2C)cc1,1.04
13,CCOC(=O)C[C@H]1[C@H](OC(=O)c2ccccc2-c2ccccc2)[C@@H](NC(=O)c2ccc3ccccc3n2)c2cc(OCCCO)ccc2N1C(=O)Cc1ccc(OC)cc1,0.781
14,CCOc1cc(C(O)C2C=CC3C(=O)NC(=O)C3N2Nc2ccc(Cl)cc2Cl)ccc1O (stereo unspecified),0.0975
15,Cc1ccc(NN2C(C(O)c3c(F)cccc3Cl)C=CC3C(=O)N(C4CCCCC4)C(=O)C32)cc1 (stereo unspecified),0.983
16,CCOC(=O)C[C@H]1[C@H](OC(=O)c2ccc(-c3ccccc3)cc2)[C@@H](NC(=O)CC(C)C)c2cc(OCCCO)ccc2N1C(=O)c1ccc2ccccc2n1,-0.289
17,COC(=O)[C@@]1(Cc2ccccc2)[C@H]2c3cc(C(=O)N4CCCC4)n(CCc4ccccn4)c3C[C@H]2CN1C(=O)c1ccccc1,2.53
18,Cc1ccc(S[C@]2(C(=O)NC(C)C)CC(=O)N(Cc3cc(C(F)(F)F)cc(C(F)(F)F)c3)[C@@H]2c2ccc(CO)cc2)cc1,0.0702
